The panel holds about 79,000 compounds, 15% with a hit somewhere; the sample as a whole holds those more often. A number with no mark means an inactive call. Calls of active or inactive are those of the source. No stated cut-off is given here; in the data, active means growth inhibition above about 70%; inactive means the rest.
Columns and labels:
[1] = NCI Yeast Anticancer Drug Screen. Data for the rad50 strain (AID 155);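 further: 0% = growth of vehicle-only cultures of the same strain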; details: S. cerevisiae rad50 strain growth inhibition; at 50.0 µM; active compounds read high
In short: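 Yeast carrying a defined DNA repair defect were exposed to test compounds, and growth was compared with vehicle-treated controls to give percent inhibition.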

[2] = NCI Yeast Anticancer Drug Screen. Data for the mec2-1 strain (AID 157); details: S. cerevisiae mec2-1 strain, at 50.0 µM, active compounds read high
In short: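 Vehicle-treated cultures served as reference for growth inhibition of compound-exposed mec2-1 yeast.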

[3] = NCI Yeast Anticancer Drug Screen. Data for the sgs1 mgt1 strain (AID 161);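 further: 0% = growth of cultures given vehicle only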; details: S. cerevisiae sgs1 mgt1 strain, at 50.0 µM, active compounds read high
In short: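 Test agents were incubated with a DNA-repair-mutant yeast strain. Growth was then read and compared against vehicle-treated controls.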

[4] = NCI Yeast Anticancer Drug Screen. Data for the cln2 rad14 strain (AID 165);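 further: 0% = growth equal to vehicle treated cultures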; details: S. cerevisiae cln2 rad14 strain, at 50.0 µM, active compounds read high
In short: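 Each compound was tested on cln2 rad14 yeast. Inhibition of growth was calculated against vehicle-exposed controls.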

[5] = NCI Yeast Anticancer Drug Screen. Data for the bub3 strain (AID 167); details: S. cerevisiae bub3 mutant strain, at 50.0 µM, active compounds read high
In short: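 Compounds were applied to a genetically altered yeast strain carrying a cell-cycle control defect. Growth inhibition was scored against vehicle-treated controls.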

[6] = NCI Yeast Anticancer Drug Screen. Data for the mlh1 rad18 strain (AID 175); details: S. cerevisiae mlh1 rad18 strain growth inhibition; at 50.0 µM; active compounds read high
In short: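 Vehicle-treated cultures served as the reference for growth inhibition in a yeast strain carrying DNA damage repair alterations exposed to each compound.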

| SMILES | growth inhibition [1] | growth inhibition [2] | growth inhibition [3] | growth inhibition [4] | growth inhibition [5] | growth inhibition [6] |
| --- | --- | --- | --- | --- | --- | --- |
| CC(O)CN1c2ccccc2Sc2ccc(Cl)cc21 (configuration not stated) | 19.2% | 10.9% | 3.35% | 17.1% | -4.9% | 12.8% |
| O=C(O)c1ccccc1/C=N/NC1=NCCCCN1 | -46.8% | -23.4% | -29.4% | -9.65% | -7.55% | -33.1% |
| CC(C)NC(=O)OCc1cn2c(c1COC(=O)NC(C)C)CCC2 | 20.4% | 12.8% | 36% | 22.4% | 14.2% | 35% |
| NCCN=C(N)C(N)=NCCN | 19.1% | 5.3% | -2.35% | -54.5% | 7.45% | 8.1% |
| Cc1cn(-c2c(C)c(C)c(-n3c(C)ccc3C)c(C)c2C)cc1C | -3.1% | -5.55% | -6.2% | -15.8% | 4.85% | 0% |
| CCCC1(CCC)NC(=O)N(CC(N)=O)C1=O | 7.45% | 0.1% | -9.5% | -20.6% | -9.1% | 16.1% |
| CC(=C/c1ccccc1)/C=C1/NC(=S)N(CN2CCCCCC2)C1=O | 5.15% | -22.1% | 19.9% | -10.2% | -9.75% | -14.8% |
| CCN(CC)CCOC(=O)c1ccc(NC(=O)Nc2ccc(Br)cc2)cc1 | 4.6% | -4.95% | 30.1% | 0.25% | 8.05% | 11.2% |
| CCCCCCCCCCCC(=O)NC(=S)Nc1ccc(C)c(C)c1 | 8.65% | 58.2% | 54.6% | -13.6% | 57.5% | 36.9% |
| O=C1NC(=S)SC1=C1CCCCC1 | 22.9% | 42.5% | 41.6% | 34.5% | 37.9% | 28.2% |
| C=CCNC(=S)NNC(=O)c1ccncc1 | -19.8% | -10.3% | -21.6% | -82.8% | 2.4% | -23.8% |
| COc1ccc2[nH]c(Br)c(CCNC(C)=O)c2c1 | -25.6% | -7.4% | -16.9% | 1.9% | -4.55% | -31.9% |
| CC(C)(c1ccccc1)[Si](c1ccccc1)(c1ccccc1)c1ccccc1 | 30.1% | -7.05% | 9.95% | 3.2% | -6.85% | 0.65% |
| CCOC(=O)C(CNCc1ccccc1)C1CCCCC1 (configuration not stated) | 8.65% | 1.65% | 18.2% | -0.7% | 5.85% | 16.1% |
| CCOC(=O)C(NC(C)=O)C(C)O (configuration not stated) | 5.85% | 3.95% | 5.05% | 3.85% | 2.95% | -0.75% |
| CC1(C)CCCC/C1=N\NC(N)=O | -12.6% | -20.4% | -8% | -6.15% | -9.6% | -14.8% |
| c1ccc(-c2nnc3nn4c(-c5ccccc5)cnnc4c3c2-c2ccccc2)cc1 | -0.05% | -10.3% | -14.8% | 1.4% | -6.05% | 1.5% |
| CCOC(=O)Cn1c(=O)[nH]c(=O)c2[nH]cnc21 | 9.85% | -5.35% | -1.3% | 9.35% | 13.3% | 23.8% |
| CC(=O)OCC1OC(n2nc(/C=C/c3ccco3)c(=O)n(-c3ccccc3)c2=S)C(OC(C)=O)C(OC(C)=O)C1OC(C)=O (configuration not stated) | 57.5% | 14.8% | 61% | 29.4% | 16.4% | 56.4% |

| SMILES | growth inhibition [1] | growth inhibition [2] | growth inhibition [3] | growth inhibition [4] | growth inhibition [5] | growth inhibition [6] |
| --- | --- | --- | --- | --- | --- | --- |
| Nc1nc(Cl)c(Cl)nc1C(=O)O | -4.65% | 10.4% | 2.3% | -32.6% | -4.25% | -1.15% |
| C/C=C/C(=O)OC/C=C(\C)CCC=C(C)C | -26.4% | -44.9% | -6.7% | -4.3% | -39.7% | -16.7% |
| CN(C)c1ccc(/C=C(/C(=O)O)c2csc(-c3nc(/C(=C\c4ccc(N(C)C)cc4)C(=O)O)cs3)n2)cc1 | 34.8% | 9.45% | 10.2% | -19.8% | 13.2% | 25.4% |
| CC(=O)CC(=O)NN(C)C | -4.8% | -32.4% | -28.9% | 8.5% | -36.4% | 9.85% |
| CN1c2ccccc2N(C(=O)c2ccc([N+](=O)[O-])cc2)C(CC(=O)O)c2cccn21 (configuration not stated) | 2.6% | -30.9% | -15.8% | 4.6% | -16.3% | 3% |
| COc1cc2ccc3c4c(OC)cc5c(c4c[n+](C)c3c2cc1OC)OCO5 | 88% (active) | 91.3% (active) | 88.3% (active) | 88.7% (active) | 90% (active) | 87.2% (active) |
| NCc1ccc(S(=O)(=O)Nc2cc(Br)cc(Br)c2)cc1 | 16.4% | 14.8% | 30.2% | 35.1% | 12% | 30.4% |
| NNc1nnnc2ccccc12 | 14.2% | 1.1% | -0.8% | -38.2% | -31.1% | 22.2% |
| N#CC(c1cc2c(cc1Br)OCO2)N1CCOCC1 (configuration not stated) | 17.5% | 19.4% | 10.9% | 8.25% | 46% | -11.8% |
| CCOc1ccccc1NC(=O)CC1SC(=Nc2ccc([N+](=O)[O-])cc2)NC1=O (configuration not stated) | 24.6% | 20.9% | 10.3% | 10.9% | -13.3% | -12.8% |
| COc1ccc(C(=O)/C=C/c2ccc(OCCSCCCCCCCCCCSCCOc3ccc(/C=C/C(=O)c4ccc(OC)cc4)cc3)cc2)cc1 | -35% | -30.1% | -16.6% | 3.75% | -20.2% | -40.3% |
| Nc1ccc(Nc2ccc([N+](=O)[O-])cc2S(=O)(=O)O)cc1 | 9.1% | 4% | -17% | -16.4% | -7.65% | 10.8% |
| C/C(=N\NC(=S)N(C)C)c1nc2ncccc2[nH]1 | -44.1% | -24.1% | -64.8% | -1.5% | 18.7% | -19.1% |
| COc1c2occc2cc2ccc(=S)oc12 | 13.2% | -10.4% | 7.35% | -4.6% | -19.9% | 23.1% |
| C=CCSc1nc2ccc(NC(C)=O)cc2s1 | 42.8% | 10.2% | 7.8% | 19.3% | 20% | 16.7% |
| CN1CCC=C(COC(=O)C(C)(C)C)C1 | 1.8% | 4.9% | -10.9% | 7.45% | 5.45% | 18.4% |
| O=C1C(O)C(c2ccccc2)c2ccccc2N1c1ccccc1 (configuration not stated) | 2.2% | 5.35% | 1.8% | -5.9% | -9.75% | 15.1% |
| c1ccc2c(c1)OP1(=NP3(=NP4(=NP5(=N1)Oc1ccccc1-c1ccccc1O5)Oc1ccccc1-c1ccccc1O4)Oc1ccccc1-c1ccccc1O3)Oc1ccccc1-2 | 7.8% | 6.3% | -30.5% | -4.1% | -1.1% | 17.2% |
